Screening data: PubChem, Buhrlage Lab, Dana-Farber Cancer Institute and Novartis Institutes for BioMedical Research (Cambridge, Mass)
OTUD3 block = inhibitors of human OTUD3 deubiquitinase. 0.7% of 47,000 active. OTU domain-containing protein 3 (Homo sapiens), Q5T2D3. inhibition, % at 25 µM. AID 1645858, 2021. purified OTUD3, Ub-rhodamine fluorescence, 2 h
Target sequence (Q5T2D3 whole entry, looked up, the tested form may be a part): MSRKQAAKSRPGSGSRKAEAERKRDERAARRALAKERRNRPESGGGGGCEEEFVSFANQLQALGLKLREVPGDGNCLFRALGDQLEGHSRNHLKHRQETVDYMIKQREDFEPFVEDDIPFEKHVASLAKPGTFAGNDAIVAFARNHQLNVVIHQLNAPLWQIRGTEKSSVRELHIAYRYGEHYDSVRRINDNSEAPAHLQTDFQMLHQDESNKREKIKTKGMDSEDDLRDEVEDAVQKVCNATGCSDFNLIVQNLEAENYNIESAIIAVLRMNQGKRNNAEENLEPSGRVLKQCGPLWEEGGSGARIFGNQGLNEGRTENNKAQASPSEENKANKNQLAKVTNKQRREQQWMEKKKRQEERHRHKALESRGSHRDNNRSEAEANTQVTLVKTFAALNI
USP17 block = inhibitors of human USP17 deubiquitinase; inhibition, % at 50 µM; purified USP17, Ub-rhodamine cleavage fluorescence, 3 h; 6.5% of 47,000 active; Ubiquitin carboxyl-terminal hydrolase 17-like protein 5 (Homo sapiens), A8MUK1
USP30 inh = inhibitors of human USP30 deubiquitinase; purified USP30, Ub-rhodamine cleavage fluorescence; inhibition, % at 25 µM; 5.3% of 47,000 active
USP28 block = inhibitors of human USP28 deubiquitinase. Ubiquitin carboxyl-terminal hydrolase 28 (Homo sapiens), Q96RU2. purified USP28, Ub-rhodamine cleavage fluorescence, 30 min. inhibition, % at 25 µM. 3% of 47,000 active
* = called active by the depositor; nt = no result shown. Compounds with a hit are over-represented: about 12% of the library has one in this group of screens. Rule as the data show it: active = inhibition above about 30%; inactive = the rest.

SMILES | OTUD3 block | USP17 block | USP30 inh | USP28 block
Cc1ccc(NC(=O)/C=C/c2cccc(C(F)(F)F)c2)c(O)c1 | 11 | 58* | 45* | 27
COc1ccc(-c2noc(C3CCCN3C(=O)Nc3cccc(C)c3)n2)cc1 (stereo unspecified) | -1 | 10 | 9 | 10
CCOCCn1ccc2c(OCC(=O)Nc3ccc4c(c3)OCCO4)cccc2c1=O | 6 | 66* | 84* | 44*
O=C(NCc1ccc(Br)cc1)c1cc(-c2cccnc2)n[nH]1 | 10 | 37* | 24 | 15
COc1ccc(N2CCN(C(=O)c3[nH]c4ccccc4c3NC(=O)c3ccc(C)cc3)CC2)cc1 | -8 | 0 | -45 | -6
Cc1cc(OCC(=O)Nc2ccccc2C#N)nc(-c2ccc(F)cc2)n1 | -16 | 36* | -25 | -6
Cc1c(O)c(O)c(O)c(C=O)c1C=O | 15 | 62* | 70* | 68*
Cc1cccc(C(=O)Nc2cccc(SC(C(=O)Nc3ccc(O)c(C(=O)O)c3)c3ccccc3)c2)c1 (stereo unspecified) | 8 | 29 | 6 | 52*
CC(C)=CCC/C(C)=C/C[C@]1(O)C(=O)c2cc(O)cc(O)c2C(=O)[C@@]1(Cl)CC=C(C)C | 14 | 50* | 9 | 20
CCn1c(SCCOc2ccccc2)nnc1-c1ccc2c(c1)OCCO2 | 4 | 1 | 18 | 31*
CN=C(N)NCCC/C=C/CCCC(C)CC(C)C1OC(=O)/C=C/C(C)C(O)CC(O)C(C)C(O)CCC(C)C(O)CC2(O)OC(CC(OC(=O)CC(=O)O)CC(O)CC(O)C(C)C(O)/C=C/C1C)CC(O)C2O (stereo unspecified) | 6 | 19 | 15 | 53*
Cc1ccc(-c2nc3nc(C)cc(N4CCC(C)CC4)n3n2)cc1 | 1 | 56* | nt | nt
Cc1ccc(NC2=NC(c3ccco3)n3c(nc(C)cc3=O)N2)c(C)c1 (stereo unspecified) | 8 | 40* | 62* | 22
O=C(C1CCCC1)N1CCC(c2nc3c(nnn3Cc3cccc(Cl)c3)c(=O)[nH]2)CC1 | -4 | 7 | 26 | 15
COc1ccc(C(=O)c2c(C)n(C)c(=O)n(C)c2=O)cc1 | 7 | 2 | 15 | 3
O=C(COc1ccccc1-c1nnc(-c2ccccc2)o1)NCc1ccc(F)cc1 | 13 | 22 | 23 | 11
O=C(Nc1ccccc1F)C1CCc2nc(N3CCCCC3)ncc2C1 (stereo unspecified) | -5 | 1 | -14 | 2
O=C(Cc1cccc2ccccc12)Nc1ccc2c(c1)NC(=O)CO2 | 1 | 19 | 30* | 50*
COc1ccc(CCNC(=O)CCn2c(=O)c3ccccc3n(Cc3ccc(C)cc3)c2=O)cc1OC | 17 | 43* | 64* | 14
Cc1cc(C)nc(Nc2ccc(C3CCN(C(=O)c4cc5ccc(F)cc5[nH]4)CC3)nc2)n1 | -27 | -14 | -9 | -11
O=C(NCc1ccc(F)cc1)c1ccc(-c2cccs2)cc1 | 0 | 59* | nt | nt
O=c1c(S(=O)(=O)c2cc(F)cc(F)c2)c[nH]c2cc(Cl)ccc12 | 4 | 52* | 29 | 1
CN(C)CCNC(=O)c1ccc(N2CCc3ccccc32)s1 | -14 | -1 | -48 | 19
O=C(Cc1ccccc1)NCc1nc(-c2cccc(-c3ccn[nH]3)c2)no1 | -1 | 0 | 7 | 8
O=C(c1ccco1)N1CCN(C(c2cccc(F)c2)c2sc3ncnn3c2O)CC1 (stereo unspecified) | 5 | 0 | 0 | 1
SMILES | OTUD3 block | USP17 block | USP30 inh | USP28 block
CCc1ccc(-c2cn3ccn(-c4ccccc4OC)c(=O)c3n2)cc1 | -4 | 2 | -10 | -7
CC(C)N1CC[C@@H]2[C@H]1C(=O)NC[C@H](CCC(=O)N1CCCC1)N2C | 8 | -56 | 21 | 34*
C=Cc1ccc(Cn2cccc(S(=O)(=O)N3CCCC3)c2=O)cc1 | 0 | 63* | -59 | 49*
O=C1CC(NS(=O)(=O)c2ccc3ccccc3c2)CN1c1cccc(F)c1 (stereo unspecified) | 6 | 55* | 23 | 12
Cc1cccc(Nc2nc(N3CCCCC3)nc(N3CCCCC3)n2)c1 | 7 | 0 | 30* | 7
Cc1ccc2c(c1)OCC(=O)N2Cc1nc(-c2ccc(F)cc2)no1 | -5 | -36 | -48 | -12
COc1ccc(CCNC(=O)c2cnn3c4c(cnc23)CCCC4)cc1OC | 3 | -1 | 0 | 15
O=C(COc1ccccc1)N1CCC2(CC1)NC(=O)N(Cc1ccc(Cl)cc1)C2=O | -17 | nt | -18 | -14
O=C(c1ccc(F)cc1)N1CCN(Cc2nnnn2-c2cccc(F)c2)CC1 | 6 | 0 | 23 | 7
c1ccc(-c2onc3c2CCCC3)cc1 | 10 | 9 | 17 | 35*
O=S(=O)(NC1CCc2ncc(C(F)(F)F)n2C1)c1ccccc1 (stereo unspecified) | 10 | -1 | 18 | 5
COc1ccc(S(=O)(=O)n2c(SCC(=O)Nc3ccc(Oc4ccccc4)cc3)nc3ccccc32)cc1 | 2 | 15 | -72 | 45*
COc1ccccc1NC(=O)CCc1nc(CSc2nc3ccccc3o2)no1 | 15 | -8 | 21 | 33*
COc1cc2c(c(OCC(=O)Nc3ccc4c(c3)OCCO4)c1)C(=O)O[C@@H](C)CCCC(=O)CCCCC2 | 27 | 22 | 51* | 18
CCc1cc(C2CCCN2C(=O)Cc2c(F)cccc2Cl)on1 (stereo unspecified) | -1 | 1 | -5 | -2
O=C(CSc1nnc2ccc(-c3ccc4c(c3)OCO4)nn12)NCC1CCCO1 (stereo unspecified) | 23 | nt | 42* | 10
Cc1nn(-c2ccc(F)cc2)c(C)c1S(=O)(=O)Nc1cccnc1 | 7 | 15 | 8 | 11
Cc1nc(CO[C@H]2CN(C(=O)c3ccc[nH]3)[C@@H]3COC[C@H]23)cs1 | 1 | -13 | 1 | -12
Cc1ccc(-c2cc(C(=O)Nc3cc(C)ccc3C)[nH]n2)c(O)c1 | 9 | 34* | -40 | -5
CCN(CCCNC(=O)CCc1nnc2n(Cc3ccc(Cl)cc3)c(=O)c3ccccc3n12)c1cccc(C)c1 | 15 | nt | 14 | 8
CCC(C)[C@H](NC(=O)N1CCn2c1nc1ccccc12)C(=O)NCCC1=CCCCC1 (stereo partly specified) | -3 | 36* | -25 | -16
CCCNC(=O)CNc1cc(C)nc2nc(-c3cccnc3)nn12 | 9 | 13 | 20 | 5
O=C(CCSCc1cccc(F)c1)NCCc1ccc(Cl)cc1 | 11 | 14 | 37* | 15
O=C(c1cc(-c2ccc(Cl)cc2)n[nH]1)N1CCN(c2ccccn2)CC1 | 2 | 45* | 43* | 13
CCOC(=O)c1ccc(NC(=O)CSc2nnc(CNC(=O)c3cccs3)o2)cc1 | 5 | 50* | 18 | 4
SMILES | OTUD3 block | USP17 block | USP30 inh | USP28 block
COc1ccccc1NC(=O)N1CCCC1c1nc(-c2cccc(Cl)c2)no1 (stereo unspecified) | 16 | 12 | 40* | 17
Cc1cc(NCC2CC2)n2nc(Nc3cc(Cl)ccc3C)nc2n1 | 11 | 71* | 31* | 11
COCCN1CC2(CCN(C(=O)Cc3ccccc3)CC2)C2(CCNC2=O)C1 (stereo unspecified) | 10 | -8 | 2 | 4
Cc1nc(-c2nccn2C)cc(C2CCCCN2S(C)(=O)=O)n1 (stereo unspecified) | 5 | -2 | -4 | 6
CC(=O)c1cccc(NC(=O)C(OC(=O)c2cc3ccccc3cc2O)c2ccccc2)c1 (stereo unspecified) | -8 | -1 | -22 | 5
CCn1c(COc2ccccc2OC)nnc1SCc1ccccc1 | 2 | -9 | 9 | 1
